The entries come from a sample that favours hits as a whole.
Pf Dd2 inh: inhibitors of Plasmodium falciparum Dd2 growth. actives 4.3% (n = 120,000). P. falciparum Dd2 growth, SYBR Green, 72 h. Potency, µM (series often up to 28.9 µM), without a hit: top-dose activity, negative = inhibition, hits mostly inhibitors; active = well fitted inhibition curve with a large enough effect;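 also: plate controls were DMSO vehicle for no effect and reference drug for full effect; nearly all actives have a fitted effect of over 65% in size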
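Readout: SYBR Green fluorescence, 485 nm excitation, 535 nm emission, after ~16 h lysis at 37C. Before that, Dd2-infected red cells (2.5% hematocrit) grew 72 h with compound, 29 uM top final concentration.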
The depositor's hits bear a star; ! = a repeat was not active; [ ] = another dose, or the depositor's remark. Potency is read from the fitted curve at half-maximal effect.

Results for O=C1NCc2ccccc2CC12CCN(Cc1cc(O)cc(O)c1)CC2 ?
Pf Dd2 inh: -1%

How did O=C([C@@H]1C[C@@H](O)[C@H](O)[C@@H]2NC(=S)N(c3ccc(F)cc3)[C@@H]21)N1CCCCC1 do in these assays?
Pf Dd2 inh: -19%[44.1 µM]

What do the screens show for `O=C(O)c1ccc(CN2CC[C@@H](c3ccc4c(c3)OCO4)[C@H](O)C2)cc1`?
Pf Dd2 inh: -13%

How did COc1ccccc1CC(=O)N1CCCc2ncc(C(=O)NC(c3ccccc3)c3ccccc3)cc21 do in these assays?
Pf Dd2 inh: 0%

What do the screens show for `O=C(NCc1ccc(Cl)cc1)c1ccc2ccnn2c1`?
Pf Dd2 inh: -28%[44.1 µM]

How did Cc1cc(C)cc(-c2ccc(CN3CCCC(c4nc5ccc(F)cc5c(=O)[nH]4)C3)cc2)c1 (configuration not stated) do in these assays?
Pf Dd2 inh: 10µM*!

Results for CCCCN(C)CCCNC(=O)C1CCN(S(=O)(=O)CC)CC1 ?
Pf Dd2 inh: 9%

Results for C[S+](=O)([O-])N1CC2(CCN(Cc3ccc(Cl)cc3)CC2)Cc2ccccc21 ?
Pf Dd2 inh: -29%

What do the screens show for `COCCN1C(=O)c2ccccc2C(C(=O)NC2CCCCC2)C12CCCC2` (configuration not stated)?
Pf Dd2 inh: -1%

What do the screens show for `CCCC1(CO)CCCN(CC(=O)NC(C)(C)CC)C1` (configuration not stated)?
Pf Dd2 inh: -25%

Results for Cn1cc(S(=O)(=O)c2ccccc2)c(=O)c2cc(F)c(N3CCCC3)cc21 ?
Pf Dd2 inh: -16%

What do the screens show for `Cc1ccc(Cl)cc1NC(=O)c1cnn2c(C(F)F)cc(-c3ccccc3)nc12`?
Pf Dd2 inh: 14%

Results for COc1ccc(-n2ncc3c(N4CCN(c5cccc(C)c5)C(C)C4)ncnc32)cc1 (configuration not stated) ?
Pf Dd2 inh: 5.6µM*

How did O=C(CCC1CCCC1)Nc1ccc(-c2nnc3n2CCCC3)cc1 do in these assays?
Pf Dd2 inh: -21%

How did CC(CCc1ccccc1)NC(=O)Cn1ccn2nc3c(c2c1=O)CCCC3 (configuration not stated) do in these assays?
Pf Dd2 inh: -18%

Results for O=C(c1ccc(Cl)cc1)N1CC2(CCCN(Cc3ccccn3)C2)Cc2ccccc21 (configuration not stated) ?
Pf Dd2 inh: -29%

How did COc1ccc(-c2nc3c(c(-c4ccccc4)n2)CN(C(C)=O)CC3)cc1 do in these assays?
Pf Dd2 inh: inactive

Results for CC(C)NC(=O)NCc1nnc2n1C(C(=O)N1CCN(c3ncccn3)CC1)CC2 (configuration not stated) ?
Pf Dd2 inh: 13%

What do the screens show for `CCN1CCN(c2cc(C)c3cc(NC(=O)c4cc(OC)cc(OC)c4)ccc3n2)CC1`?
Pf Dd2 inh: 0.4µM*

How did Cc1n[nH]c(C)c1-c1nc2c([nH]1)CNCC2 do in these assays?
Pf Dd2 inh: -3%

How did Fc1cccc(-c2cnc(Nc3ccc(N4CCOCC4)cc3)c3c2CCO3)c1 do in these assays?
Pf Dd2 inh: inactive

How did COc1ccc(C(=O)CC2(O)C(=O)N(Cc3ccccc3Cl)c3ccccc32)cc1 (configuration not stated) do in these assays?
Pf Dd2 inh: 9%

What do the screens show for `O=C1NC(=NC2CCCCC2)C2(CCN(CC3CC3)CC2)N1c1cccnc1`?
Pf Dd2 inh: 18%

How did Cc1nc2ccccc2n1CC(O)COc1ccc(C(=O)O)cc1 (configuration not stated) do in these assays?
Pf Dd2 inh: 17%

How did Cc1ccc(Nc2c3c(nc4ccccc24)CCC3)cc1F do in these assays?
Pf Dd2 inh: inactive

How did O=C(Nc1ccc(Cl)cc1)N1CCn2c(nnc2-c2ccccc2)C1 do in these assays?
Pf Dd2 inh: -22%

Results for O=C(Nc1ccc(-c2nnc3n2CCCC3)cc1)c1cc(C2CC2)[nH]n1 ?
Pf Dd2 inh: inactive

Results for CCCNC1(Cc2cc(-c3ccccn3)on2)COC1 ?
Pf Dd2 inh: -13%[44.1 µM]

Results for Cc1ccc(-n2nc3c(N4CCC(C(=O)NC(C)C)CC4)nnc(C)c3c2C)cc1 ?
Pf Dd2 inh: 55%[5.79 µM]

What do the screens show for `Nc1nc(CC(=O)N2CCCC(CNC(=O)c3ccc(F)cc3)C2)cc(=O)[nH]1` (configuration not stated)?
Pf Dd2 inh: -20%

Results for Cc1cccc(-n2ncc(C(=O)N3CCN(c4ccc(C)cc4C)CC3)c2C2CCN(C(=O)OC(C)(C)C)CC2)c1 ?
Pf Dd2 inh: -25%

What do the screens show for `CCOc1cc(CNc2ccc(C(=O)O)cc2)ccc1OCc1ccccc1`?
Pf Dd2 inh: 6%

Results for CCn1nccc1C(=O)N1CC(Oc2ccc(-c3nc(C)no3)cc2)C1 ?
Pf Dd2 inh: 69%[5.79 µM]

What do the screens show for `CCOc1ccc(NC(=O)c2c(NCc3cccnc3)sc3c2CCCC3)cc1`?
Pf Dd2 inh: 13µM*

What do the screens show for `CCC(O)c1cc2c(cc1NC(=O)c1cccc(Br)c1)OCCO2` (configuration not stated)?
Pf Dd2 inh: 11µM*

What do the screens show for `Cc1cccc(CC(=O)N2CCC3(CC2)CC(OCC2CC2)CCO3)c1` (configuration not stated)?
Pf Dd2 inh: -5%

Results for Clc1cc(NCc2cccs2)n2nccc2n1 ?
Pf Dd2 inh: -24%[44.1 µM]

Results for CC(C)(C)OC(=O)N1CCC(c2c(C(=O)O)cnn2-c2ccc(F)cc2F)CC1 ?
Pf Dd2 inh: 5%

Results for COc1ccc(-n2nc(C3CCN(Cc4ccc(C)cc4)CC3)[nH]c2=O)cc1 ?
Pf Dd2 inh: 13µM*!

What do the screens show for `O=C(NCCCN1CCCCCC1)c1ccc2c(c1)sc1nc(-c3ccccc3)cn12`?
Pf Dd2 inh: 10µM*

How did COc1ccc(CNC(=O)[C@@H]2CCC[C@@H](NC(=O)C3CCOCC3)CN(C)C(=O)C2)cc1 do in these assays?
Pf Dd2 inh: 0%

What do the screens show for `O=C(NCc1ccc(F)cc1)N1CCCC(Cc2nncn2-c2ccccc2)C1` (configuration not stated)?
Pf Dd2 inh: inactive

What do the screens show for `COCc1ccc2c(c1)c(OC(C)(C)C(=O)NCCCn1ccnc1)nn2Cc1ccccc1`?
Pf Dd2 inh: -13%

How did O=C1NC(=NC2CCCC2)C2(CCN(Cc3ccc(F)cc3)C2)N1c1cc(F)cc(F)c1 (configuration not stated) do in these assays?
Pf Dd2 inh: 2µM*

What do the screens show for `CS(=O)(=O)N1CCC(OC2CCN(C(=O)Nc3ccccc3F)CC2)CC1`?
Pf Dd2 inh: inactive

How did COc1cc(CNCCc2ccc(F)cc2)ccc1OCC(O)CN1CCSCC1 (configuration not stated) do in these assays?
Pf Dd2 inh: -18%

Results for CCC(=O)Nc1cccc(C(=O)N2CCN3C(=O)CN(C)C(=O)C3C2)c1 (configuration not stated) ?
Pf Dd2 inh: 1%

What do the screens show for `Cc1cc(C)c(CNC(=O)c2nc(-c3cccc(N4CCOCC4)c3)cc3[nH]ccc23)c(=O)[nH]1`?
Pf Dd2 inh: 8.9µM*

Results for COCC1CCN(Cc2cc3cc4c(cc3nc2-c2ccc(Cl)cc2)OCO4)C1 (configuration not stated) ?
Pf Dd2 inh: inactive

Screening results as filed in PubChem.
